KDM5B inh: blocks human KDM5B histone demethylase activity | 220,000 compounds, 2.6% hits | KDM5B demethylase, FDH-coupled NADH fluorescence (FDH is formaldehyde dehydrogenase) | Potency, µM (titrated, usually from 57.7 µM), usual class: inhibitors; active means well fitted inhibition curve with a large enough effect; further: 0% is about no effect; nearly all actives have a fitted effect of over 70% in size
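Here, H3K4me3 peptide (12.5 µM in substrate mix) is demethylated by KDM5BΔAP, 200 nM final, after 10 min compound exposure. Formaldehyde product is coupled through FDH (0.25 U/mL in mix) to NADH fluorescence; 30-min ΔRFU feeds dose-response curves.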
The depositor's hits bear a star; i = inactive. The entries come from a sample that favours hits as a whole. Potency means the concentration at half of the fitted maximal effect.

SMILES	KDM5B inh
CCn1cnnc1-c1nn(C)c2c1CN(C(=O)CCC(=O)N1CC(=O)Nc3ccccc31)CC2	14.1µM*
CC(C)c1ccc(C(=O)N[C@H](C2CCNCC2)C2CC(O)C2)c(=O)n1C (stereo partly drawn)	25.1µM*
CN(Cc1cccc(F)c1)C(=O)NC1CCCC(C(F)(F)F)C1 (stereo not drawn)	i
O=C1c2cnc(-c3ccsc3)nc2OCCN1c1cccc(C(F)(F)F)c1	i
Cc1nn(C)c2nc(C3CC3)cc(C(=O)N3CCN(c4ncccn4)CC3)c12	i
O=C(NC1CC1)c1cccc(NC(=O)c2cccc3cccnc23)c1	i
CCn1nccc1C(=O)N1CCC2(CC1)CCC(O)(CN(C)C)CC2	20µM*
Cc1ccc(-c2cnc(SCC(=O)Nc3ccccc3C)o2)cc1C	i
O=C(c1cccc(C(F)(F)F)c1)N1CCCCCCC1	i
CCc1ccc(CNC(=O)c2cnccn2)s1	i
COc1ccc(-c2nc3c(c(=O)[nH]2)CCN(C(=O)Nc2ccc(C)cc2C)C3)cc1	25.1µM*
CCOC(=O)C1(Cc2ccc(OC)cc2)CCNCC1	i
COc1cccc(C(=O)N[C@@H]2CN(S(C)(=O)=O)C[C@H]2CN(C)C)c1C	i
O=C(c1ccco1)N1CCN(C2CCC3(CCNCC3)CC2)CC1	i
Cc1ccc(-c2c(C)nn3c(N4CCN(C)CC4)cc(C)nc23)cc1	i
COc1cc(OC)cc(-c2nc3ccc(-c4ccc(OC)c(OC)c4OC)cc3o2)c1	25.1µM*
COc1ccc(-c2ccc3nc(-c4ccccc4)oc3c2)c(OC)c1OC	i
CC1CCC(NC(=O)c2cc(C3CC3)nc3ccccc23)CC1 (stereo not drawn)	i
COc1ccccc1CCC(=O)N1C[C@@H](CO)[C@H](c2ccncc2)C1	i
CNc1nc2c(s1)C[C@]1(C)CCC([C@H](C)C(=O)N3CCSCC3)[C@H](O)[C@H]1[C@@H]2C (stereo partly drawn)	i
CCN1CCN(C(=O)c2ccc(-n3nc(C)c(-c4ccc(C)cc4)c3NC(C)=O)cc2)CC1	i
COc1cccc(-c2noc(CC3CCN(C(=O)c4cccc(Cl)c4)CC3)n2)c1	i
CC(C)(Oc1nn(Cc2cccc(Cl)c2)c2ccccc12)C(=O)NCC[S+](C)(=O)[O-]	i
Cc1c(-c2ccccc2F)[nH]c2ccc(CNC(=O)CN3CC(=O)NC3=O)cc12	28.2µM*
CC(=O)N1CCCN(C(=O)c2ccc3c(c2)NC(C)(CCCCc2ccccc2)CO3)CC1 (stereo not drawn)	i
SMILES	KDM5B inh
COC1CN(c2cccc(F)c2)C12CCN(C(=O)NC1CCCCC1)CC2 (stereo not drawn)	i
CCC(CC)NC(=O)c1cc(C(C)C)nc2c1cnn2C(C)C	i
COc1ccccc1-c1[nH]ncc1CN1CCn2nnc(CCC(=O)N3CCCC3)c2C1	i
COc1ccc(NC(=O)Nc2ccc(C)n(CC(=O)N3CCCN(C)CC3)c2=O)cc1	i
O=C(Cn1c(=O)nc(-c2ccccc2)c2ccccc21)NCc1ccccc1Cl	i
O=C(COc1ccccc1)N1CC(CNc2cccnc2)C2(C1)CN(c1ccccc1)C2 (stereo not drawn)	i
O=C(Cc1ccccc1)N1CCCC2(CC(c3ccccn3)=NO2)C1 (stereo not drawn)	i
CCCc1noc(-c2ccn3c(CNC(=O)Cc4ccccc4Cl)nnc3c2)n1	14.1µM*
Cc1ccc(CNC(=O)CCNS(=O)(=O)c2c(C)[nH]c(C)c2C(=O)N2CCCC2)cc1	i
CCc1cccc(CC)c1NC(=O)CC(C#N)(C(C)=O)c1c(Cl)cccc1Cl (stereo not drawn)	i
O=C(OCc1ncc(-c2ccc(Cl)cc2)o1)c1ccc(F)cc1	i
CN1CCC2(C1)CN(CC1CCOCC1)c1ccc(C(=O)NCCc3ccccc3)cc12 (stereo not drawn)	31.6µM*
CCOC(=O)c1ccc(OCC(O)CNCCCn2nc(C)cc2C)cc1 (stereo not drawn)	i
Cc1ccc(-n2nc3n(c2=O)CCN(C(=O)c2ccccc2Cl)C3)cc1	i
Cc1noc(C)c1S(=O)(=O)N1CCCC2(C1)Nc1cccnc1NC2=NC1CCCC1 (stereo not drawn)	22.4µM*
O=C1OC2C3CC(C2Sc2ccc(Cl)cc2)C(C(=O)O)C13 (stereo not drawn)	i
Cc1ccc(N2CC(c3noc(-c4ccccc4C)n3)CC2=O)cc1 (stereo not drawn)	i
COc1cccc(CNC(=O)Cn2c(=O)[nH]c3c(-c4ccccc4F)c[nH]c3c2=O)c1	i
COc1ccc(-c2noc(-c3nc(Cc4ccccc4)no3)n2)cc1OC	28.2µM*
Cc1ccc2c(CN3CCc4ccccc43)cc(=O)oc2c1C	i
COc1ncccc1-c1cc2c(nc1-c1ccccc1)nc(C(=O)NCCN(C)C)n2C	15.8µM*
Cc1ccc(N(Cc2ccccc2)C(=O)c2cccs2)cc1	i
COc1cccc(CNC(=O)CCC2CCN(S(=O)(=O)c3ccccc3)CC2)c1	i
C=CCN(Cc1nc(-c2ccccc2)no1)Cc1nccn1C	i
CC(C)CC(NC(=O)CC(C)(C)CC(=O)O)c1ccccc1 (stereo not drawn)	i
SMILES	KDM5B inh
CC(C)(CC(=O)O)CC(=O)N1Cc2[nH]cnc2C[C@H]1C(=O)N1CCCC1	i
COc1ccc(-c2cnc3n[nH]c(-c4ccc(F)cc4C)c3n2)cc1OC	31.6µM*
COCCNc1ncccc1-c1cc(-c2ccccc2)nc2c(C)noc12	31.6µM*
COc1cc(F)ccc1-c1ccc(=O)n(Cc2cccc(F)c2)n1	i
Cc1cc(C[C@@H]2COC[C@@H]2NC(=O)c2cc(CC(C)C)nc(N)n2)on1	31.6µM*
CCOc1ccc(CN2CCN(c3cccc(C)c3C)CC2)cc1OC	i
CC(=O)Nc1ccc2nnc(-c3ccc(C(=O)N4CCCCCC4)cc3)n2c1	14.1µM*
Cc1ccc(-c2nc(Cn3cc(C(F)(F)F)ccc3=O)co2)c(C)c1	i
C[C@]1(CO)[C@H]2Cc3sc(NC(=O)c4ccc(F)cc4)nc3[C@@H](CC(=O)NCc3cccnc3)[C@]2(C)CC[C@H]1O	i
Cn1ccc2c(C(=O)N[C@H](c3cccs3)C3CC(O)C3)cccc21 (stereo partly drawn)	i
CC(C)(C)c1csc(NC(=O)C2CCN(c3ccc(C#N)cn3)CC2)n1	i
COc1ccc(CCN(C)Cc2nc(-c3ccccn3)no2)cc1OC	i
O=C(CCSCCc1ccccn1)Nc1cccc(Cl)c1	i
COc1ccccc1-c1cnc2n[nH]c(-c3ccccc3)c2n1	35.5µM*
O=C(O)c1ccc(N2CCOCC2)nc1	i
COc1ccc(NC(=O)c2sc(-c3ccco3)nc2-c2ccccc2)cc1OC	i
O=C1CSC(c2cccc(C(F)(F)F)c2)N1c1ccc(Br)cc1 (stereo not drawn)	i
Cc1cccc(-c2nc3cc(NC(=O)c4cccc([N+](=O)[O-])c4)ccc3o2)c1	i
Cc1ccc2nc(N3CCOCC3)nc(-c3ccccc3)c2c1	i
COc1cccc(N2C(=O)NC(=NC3CCCC3)C23CCCN(Cc2ccccc2)C3)c1 (stereo not drawn)	i
C[C@@H]1CN(C(=O)c2cc(-c3ccco3)nc3c(Cl)cccc23)C[C@]1(C)O	i
O=C(NCc1ccco1)c1cc2cc(Br)ccc2[nH]1	i
CC1(CNC(=O)c2ccc3c(c2)OCO3)CCOCC1	i
COC1CCN(C(=O)Cc2c[nH]c3ncc(-c4ccccc4)cc23)CC1	39.8µM*
Cc1cn2nc(C(=O)N3CCC(C(=O)NCc4ccccn4)CC3)cc2c(=O)[nH]1	i

Assay outcomes: PubChem, National Center for Advancing Translational Sciences (NCATS)
